MPTP block: blocks calcium-induced mitochondrial swelling; isolated mouse mitochondria, Ca2+ swelling absorbance, 30 min; inhibition, % at 10 µM; hit rate 1.4% among 360,000; AID 602449;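 active means inhibition of 50% or more, scaled per plate between neutral and stimulator controls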;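 further: 0% = DMSO wells given calcium and 100% = 1 mM EGTA wells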
proKLK7 act: activates the human kallikrein-7 zymogen. AID 652039. purified proKLK7, EDANS-DABCYL substrate fluorescence; 100% is mature enzyme control, 0% vehicle. activation, % at 7 µM. P49862. hit rate 0.9% among 370,000;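 active means activation above the mean of all tested compounds plus 3 SD, computed per campaign excluding outliers beyond control limits, cut at about 13% in these data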
rCAG binder: r(CAG) repeat RNA binding; hit rate 1.3% among 370,000; AID 651821; inhibition, % at 3 µM; TO-PRO-1 dye displacement fluorescence;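 active means inhibition above the plate cutoff, the mean of all test compounds on that plate plus 3 SD, cut at about 35% in these data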;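 further: 0% = DMSO alone and 100% = 100 µM mitoxantrone as full dye displacement; higher means more dye released from RNA so lower well fluorescence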
Pemphigus Ab inh: blocks pemphigus antibody binding to human desmoglein-3 | binding (percent of control), % at 10 µM | hit rate 0.48% among 310,000 | P32926 | DSG3-coupled beads, scFv-anti-DSG3-GFP binding, flow cytometry; active compounds read low;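 active means binding more than 3 SD below its plate's average and above zero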;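 further: hits lower antibody fragment binding to DSG3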
ADAM17 inh: ADAM17 inhibition, QFRET primary screen. recombinant ADAM17, EDANS/DABCYL FRET peptide cleavage. inhibition, % at 6.95 µM. AID 720648. hit rate 0.83% among 370,000;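 active means inhibition above the mean of compounds lying between control limits plus 3 SD, set per campaign, cut at about 8.5% in these data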;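 further: 0% = DMSO-only wells as the low control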
ADAM10 inh: inhibitors of human ADAM10; O14672; recombinant ADAM10, EDANS/DABCYL FRET peptide cleavage, 3 h; inhibition, % at 7 µM; hit rate 0.62% among 370,000; AID 720582;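 active means inhibition above a per-campaign cutoff equal to the mean of compounds falling between control-based bounds plus 3 SD, cut at about 20% in these data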;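 further: 0% = DMSO wells while the 100% control is not disclosed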
rCAG binder conf: r(CAG) RNA repeat binding, confirmation; TO-PRO-1 dye displacement fluorescence; shares compounds with rCAG binder; hit rate 70% among 4,300; AID 652065; inhibition, % at 3 µM;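 active means inhibition above a per-plate cutoff, the mean inhibition of sample wells plus 3 SD, cut at about 35% in these data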;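 further: loss of TO-PRO-1 fluorescence as compound displaces dye from 1x1 AA loop RNA; 0% = DMSO only wells and 100% = 100 µM mitoxantrone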
DNA CAG counter: counter-screen for rCAG RNA binders: DNA CAG dye complex inhibitors. shares compounds with rCAG binder. d(CAG) DNA oligo TO-PRO-1 dye displacement, fluorescence. inhibition, % at 3 µM. hit rate 94% among 4,300. AID 652068;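 active means inhibition above its plate's cutoff, the mean test-well inhibition plus 3 SD, cut at about 4.8% in these data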;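 further: 0% = DNA dye mix with DMSO and 100% = 100 µM mitoxantrone; hits displace the dye from DNA and so lower well fluorescence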
DNA CAG DR: counter-screen for rCAG binders: inhibitors of DNA CAG TO-PRO-1 complex. hit rate 20% among 250. shares compounds with rCAG binder. AID 686960. IC50, µM. DNA CAG/GTC duplex TO-PRO-1 dye displacement fluorescence; in the data active means IC50 below about 10 µM
* = called active by the depositor; i = inactive; nt = no result shown. Sampled rows, rich in hits. Any-hit rate of the full collection: about 4.7%.

SMILES | MPTP block | proKLK7 act | rCAG binder | Pemphigus Ab inh | ADAM17 inh | ADAM10 inh | rCAG binder conf | DNA CAG counter | others
COc1cc(/C=C(\C#N)C(=O)Nc2ccccc2C(=O)O)cc(Cl)c1OC | -0.8 | 0.4 | 47.1* | 100.4 | -9.3 | -11.2 | 76.6* | 40.9*
C#CCOCCOCCOCCNc1nc(N2CCOCC2)nc(N2CCN(C(=O)[C@H](C)n3cc(CCC(=O)O)nn3)CC2)n1 | -1.0 | -0.7 | -3.7 | 100.6 | -3.6 | 0.2 | nt | nt
O=C(O)CC/C(=C/c1cccc(NC(=O)c2ccccc2Cl)c1)c1nc2ccccc2s1 | 1.5 | 2.0 | 71.5* | nt | -26.7 | -70.4 | 75.4* | 40.1*
CC(C)c1cccc(-c2ccc3c(c2)S(=O)(=O)c2cccc(C(=O)NCc4ccccc4Cl)c2C3=O)c1 | -4.2 | nt | nt | 98.6 | nt | nt | nt | nt
CCCCCn1c(C)c(CC(=O)Nc2ccc(Oc3cccnc3)c(C)c2)c2ccccc21 | nt | -0.3 | 7.4 | nt | 2.1 | 0.8 | nt | nt
COc1cc(C2c3c([nH]c(=O)[nH]c3=O)Nc3ccc4ccccc4c32)cc(OC)c1OC (centres undefined) | 0.1 | -0.7 | 42.4* | 102.8 | -30.2 | -78.3 | 30.4 | 10.2*
CCOc1ccc(-c2ccc(NS(=O)(=O)c3cc([N+](=O)[O-])c(C)c([N+](=O)[O-])c3)cc2)nn1 | 4.5 | 0.2 | 67.7* | 126.0 | 0.7 | 3.9 | 44.1* | 13.7*
COC(=O)c1sc(-c2ccc(Cl)cc2)cc1NC(=O)COCC(=O)O | 3.3 | 0.2 | 45.5* | nt | -19.2 | -52.8 | 52.0* | 11.6* | DNA CAG DR=i
O=C(Nc1ccc(-c2nc3ccccc3[nH]2)cc1)c1ccccc1NS(=O)(=O)c1ccc(F)cc1 | 50.0 | -1.4 | 91.5* | 96.6 | -346.0 | i | 90.3* | 70.3*
COCc1cc(C)n(CC(=O)N/N=C/c2ccc(-c3ccc(Cl)c(C(=O)O)c3)o2)c(=O)c1C#N | 1.5 | -0.4 | 37.8* | 83.1 | -31.2 | -88.9 | 40.7* | 13.8*
Cc1cc(/C=C2\SC(=S)NC2=O)c(C)n1C1CC1 | 3.1 | 0.3 | 35.9* | 100.8 | -0.1 | 5.3 | 22.7 | 7.1*
CC(=O)Nc1cccc(C(=O)/C=C/c2ccco2)c1 | 3.7 | 0.5 | 12.8 | 99.3 | -3.6 | -3.6 | nt | nt
Cc1ccc(OCC(=O)N[C@@H](C)c2nnc3ccccn23)cc1C | 0.8 | 0.6 | -0.1 | 106.3 | -5.4 | -5.2 | nt | nt
Cc1cc(/C=N/NC(=O)C(O)(c2ccccc2)c2ccccc2)c(C)n1-c1cccc(C(=O)O)c1 | 4.5 | -0.9 | 40.7* | 86.4 | -5.3 | -17.9 | 57.9* | 25.8*
Cc1ccc(-c2nc(-c3ccc(Cl)cc3)sc2CC(=O)O)c(C)c1 | 0.3 | -0.1 | 44.9* | 100.2 | -6.8 | -20.2 | 30.5 | 8.7*
CC(C)COC(=O)N(C)C[C@H]1OCc2cnnn2CCCC(=O)N([C@H](C)CO)C[C@H]1C | -0.6 | 0.8 | -0.8 | 98.8 | -4.2 | -16.2 | nt | nt
Cc1ccc(S(=O)(=O)N2[C@@H](c3ccc(Br)cc3)C(C(=O)O)=CC[C@H]2c2cccs2)cc1 | 1.5 | -0.6 | 74.5* | 94.1 | -4.1 | -13.2 | 65.8* | 28.8*
COc1ccc(C(=O)/C=C/c2ccc(OCc3ccccc3)cc2)cc1CSCC(=O)O | 3.3 | -17.3 | 57.1* | 100.9 | -30.0 | -93.2 | 77.7* | 36.1*
O=C1CC(=O)N(Cc2ccco2)C(=O)N1 | -0.3 | -0.4 | 35.1* | 95.3 | -4.4 | -6.2 | 36.5* | 12.5*
Cc1ccccc1C(=O)N1CCN(c2ccc(NC(=O)c3ccc4c(c3)OCCO4)cc2)CC1 | -1.2 | 0.6 | -2.7 | 105.7 | -2.2 | 0.7 | nt | nt
O=[N+]([O-])c1ccc(SN2CCCCC2)c([N+](=O)[O-])c1 | nt | 0.6 | 0.7 | nt | -4.4 | -5.5 | nt | nt
O=C(NC(Cc1c[nH]c2ccccc12)C(=O)O)OCC1c2ccccc2-c2ccccc21 (centres undefined) | 0.1 | 1.0 | 69.5* | nt | 1.4 | 0.2 | 59.1* | 18.4*
CCc1nc2c(OCc3ccccc3C)cccn2c1N(C)C(=O)c1ccco1 | -0.4 | 0.0 | 2.9 | nt | -3.2 | -9.7 | nt | nt
CCN(Cc1ccccc1)S(=O)(=O)c1ccc(C(=O)N(CCCN(C)C)c2nc3ccc(F)cc3s2)cc1 | 2.9 | -0.8 | -2.4 | 128.4 | -2.2 | 1.6 | nt | nt

Assay outcomes as filed in PubChem.
